Bioassay records as filed in PubChem.
SNCA viab count – cell viability loss counter-screen; HEK-293-SNCA-luc viability, GF-AFC fluorescence, 24 h; Potency, µM (highest dose often 57.1 µM), for inactives: at the highest dose activity change, negative = cytotoxicity, most hits filed as cytotoxic; hit rate 0.12% among 150,000;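 also: 0% = DMSO-treated cells and -100% = medium-only wells without cells; nearly all actives have a fitted effect of over 30% in size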
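HEK-293-SNCA-luc cells (1500/well) plated 24 h, then exposed 24 h to a dilution series; GF-AFC added 30 min at 37C, fluorescence 405/540 nm; normalised to medium-only and DMSO wells, Hill fit.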
FLuc inh – Photinus pyralis luciferase inhibition; P08659; hit rate 2.5% among 76,000; Potency, µM (series often up to 115 µM), most hits filed as inhibitors; purified P. pyralis luciferase, luminescence, biochemical; also: nearly all actives have a fitted effect of over 65% in size
Target sequence (P08659 whole entry, looked up): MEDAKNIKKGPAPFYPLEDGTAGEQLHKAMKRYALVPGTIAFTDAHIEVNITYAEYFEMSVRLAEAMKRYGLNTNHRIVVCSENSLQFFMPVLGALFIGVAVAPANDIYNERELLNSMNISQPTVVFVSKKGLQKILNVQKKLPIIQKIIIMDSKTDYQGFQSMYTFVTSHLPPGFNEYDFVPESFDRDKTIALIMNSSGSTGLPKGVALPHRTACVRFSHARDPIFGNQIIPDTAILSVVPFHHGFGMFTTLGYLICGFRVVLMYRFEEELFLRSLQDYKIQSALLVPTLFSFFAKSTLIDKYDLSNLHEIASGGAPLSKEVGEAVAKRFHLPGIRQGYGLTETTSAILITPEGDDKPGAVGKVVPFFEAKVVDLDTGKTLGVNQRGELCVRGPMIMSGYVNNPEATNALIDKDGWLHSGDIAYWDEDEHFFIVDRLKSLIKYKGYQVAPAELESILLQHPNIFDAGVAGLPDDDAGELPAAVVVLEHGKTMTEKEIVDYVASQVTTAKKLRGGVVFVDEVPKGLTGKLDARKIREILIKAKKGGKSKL
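FLuc 10nM, D-luciferin 10uM, ATP 10uM, Mg acetate 10mM, Tris acetate pH 7.5, Tween/BSA; cpd qHTS; enzyme added last; CCD luminescence.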
3T3 cytotox – kills NIH 3T3 cells; NIH 3T3 viability, CellTiter-Glo ATP luminescence, 48-72 h; hit rate 4.3% among 94,000; AID 1345082; Potency, µM (doses to about 96.7 µM), for inactives: at the highest dose activity change, negative = cytotoxicity, usual class: inhibitors; also: nearly all actives have a fitted effect of over 55% in size
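NIH 3T3 cells at 400 cells/well received 23 nL of compound by pintool and were incubated 48 or 72 h at 37 °C. Viability was read as ATP-coupled CellTiter-Glo luminescence.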
NPR1 antag – human Npr1 receptor antagonism; P16066; HEK293 hNpr1 GloSensor cGMP, ANP-stimulated luminescence; AID 1347048; Potency, µM (top dose mostly 46.3 µM), inactives show at the top dose activity change, negative = inhibition, actives largely listed as inhibitors; hit rate 1.6% among 76,000; calls by dose curve; also: nearly all actives have a fitted effect of over 60% in size
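Compound pre-incubated 30 min at room temperature on GloSensor-loaded HEK293 cells stably carrying hNpr1 and the pGS-40F cGMP biosensor. Stimulation uses hNppA at 0.1 nM final; luminescence is taken at baseline and 20 min post-agonist.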
HEK293 tox – cytotoxic compounds in HEK 293 cells. HEK 293 viability, ATP luminescence (CellTiter-Glo), 48-72 h. hit rate 6.6% among 94,000. Potency, µM (highest dose often 115 µM), for inactives: at the highest dose activity change, negative = cytotoxicity, hits mostly inhibitors; also: nearly all actives have a fitted effect of over 60% in size
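ATP-coupled CellTiter-Glo luminescence served as viability read-out, recorded 10 min after reagent addition at room temperature. HEK 293 cells, 250 cells/well, had been incubated with pintool-transferred compound for 48 or 72 hr at 37 degree Celsius.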
SNCA expr inh – inhibitors of alpha-synuclein (SNCA) gene expression | Potency, µM (doses to about 57.2 µM), without a hit: at the highest dose activity change, negative = inhibition, hits mostly inhibitors | hit rate 0.17% among 140,000 | HEK-293 SNCA-luciferase knock-in, luminescence, 24 h;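 also: plate controls were DMSO cells for no effect and cell-free wells for full effect; nearly all actives have a fitted effect of over 45% in size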
Numbers without * were called inactive; i = inactive; u = inconclusive; x = no result given; [ ] = another dose, or the depositor's remark. Only some compounds are listed: those with a hit (about 7.2% of all), similar ones and a draw of the others. Unless noted, calls follow the shape of the dose curve; as a rule, active = well fitted curve in the direction sought with a large enough effect; inconclusive = small, poorly fitted or top-dose-only effect, or another doubt; inactive = no such curve, though single readings can be large; an effect the other way counts as inactive or inconclusive. Unless noted, % is scaled to controls: 0 for no effect and ±100 for the full control effect; potency is read from the fitted curve at half-maximal effect.

SMILES | SNCA viab count | FLuc inh | 3T3 cytotox | NPR1 antag | HEK293 tox | SNCA expr inh
O=C(COc1ccccc1)N[C@H]1CO[C@H]2[C@@H]1OC[C@@H]2Nc1nccc(-c2cccs2)n1 | 0% | i | 35µM* | u | u | 7%
Cc1cc(C(=O)N2CCC(N3C(=O)C4(CCCC4)C3c3ccccc3)CC2)nn1C (configuration not stated) | 1%[12.5 µM] | i | i | 13% | -3% | 13%
COCCn1c(C)nnc1-c1cc(-c2cccc(N(C)C)c2)ccn1 | 4%[87.6 µM] | i | u | 3%[70.6 µM] | u | -5%[87.6 µM]
O=C(NCc1cccnc1)c1ccc2oc(-c3ccc(C(F)(F)F)cc3)nc2c1 | 7% | i | u | u | 11µM* | 40%
c1cc(Cn2ccc3c(N4CCOCC4)nc(-c4cncnc4)cc32)ccn1 | -6%[87.6 µM] | i | 10µM* | -2%[70.6 µM] | u | -2%[87.6 µM]
COc1cccc(-c2nc(-c3c(C)noc3C)cc3c2cc(C)n3CCN(C)C)c1 | -13%[87.6 µM] | i | 10µM* | 3%[70.6 µM] | 45µM* | 21%[87.6 µM]
O=C(NCCN[S+](=O)([O-])c1ccccc1)c1cccc(-c2ccc(C(F)(F)F)cc2)c1 | 8%[12.5 µM] | x | 22µM* | x | 10µM* | u
CC(C)NC(=O)NC[C@H]1O[C@H](Cc2cc(COc3ccccc3)on2)CC[C@@H]1O | 6%[87.6 µM] | i | -26%[174 µM] | -7%[70.6 µM] | -9%[172 µM] | -13%[87.6 µM]
COC(=O)[C@@H]1Cc2c([nH]c3ccccc23)[C@H]2C[C@@H](NCCCn3ccnc3)C[C@@H](c3ccccc3)N21 | u | i | 20µM* | -2% | u | u
Cc1ccc(NC(=O)Nc2ccccc2)c(=O)n1CC(=O)N1CCN(c2ccccc2)CC1 | 10% | 11µM* | i | -1% | u | 6%
O=C(NCc1ccccn1)c1cn2cc(-c3ccccc3)sc2n1 | 4% | x | u | x | 50µM* | 123%
CN1c2cc(C(=O)Nc3ccc4c(c3)OCCO4)ccc2C(=O)N2CCCCCC21 (configuration not stated) | -21%[12.5 µM] | 13µM* | u | -6% | u | 70%
O=C(CC[C@H]1NC(=O)c2ccccc2NC1=O)Nc1nnc(Cc2ccccc2)s1 | 2% | i | u | 2% | 11% | -26%
COc1ccccc1N1CCN(CC[C@@H]2CC[C@H](O)[C@@H](C(=O)NC3CCCCC3)O2)CC1 | -27% | i | 4% | -1% | -24% | 18%
Cc1cccc(N2CCN(C(=O)c3ccc4c(c3)N(C)C3CCCCN3C4=O)CC2)c1 (configuration not stated) | 2%[12.5 µM] | i | u | 0% | 32µM* | -28%
Cc1noc2c(NCC3CCOCC3)cc(-c3ccc(Cl)cc3)nc12 | -8%[87.6 µM] | i | u | 1%[70.6 µM] | 100µM* | 9%[87.6 µM]
COc1cccc(S(=O)(=O)N2CCC(N(C(C)=O)C3CCOCC3)CC2)c1 | -1% | x | u | x | -14% | 5%
COc1ccccc1C(=O)N1CCCn2nc(C)c(-c3ccccc3C(C)C)c21 | -9%[87.6 µM] | i | u | -2%[70.6 µM] | 89µM* | -3%[87.6 µM]
O=C(NCc1ccccc1)N1CC(Oc2cccc(-c3nc(-c4ccccc4)no3)c2)C1 | -20% | i | u | -20% | 18µM* | 25%
Cc1ccn2c(C(=O)N3CC[C@@](C)(O)[C@@H](O)C3)nnc2n1 | 3% | i | -12% | 1% | -10% | 10%
CCNC(=O)N[C@H]1C[C@@H](Cc2cc(COc3ccccc3)on2)C1(C)C | -10%[87.6 µM] | i | u | 4%[70.6 µM] | 89µM* | 39%[87.6 µM]
CN1Cc2c(cc(N3CCOCC3)nc2-c2ccccc2OC(F)(F)F)C1=O | -27%[87.6 µM] | i | -81%[138 µM] | -7%[70.6 µM] | -54%[172 µM] | 9%[87.6 µM]
CCc1ccc(NC(=O)Cn2c(N3CCc4ccccc4C3)nc(C)cc2=O)cc1 | 8% | i | u | -17% | u | 39%
CC(C)c1ccc(N2C(=O)N[C@@H]3CCN(C(=O)c4ccc(N(C)C)cc4)[C@@H]3C2=O)cc1 | 4%[87.6 µM] | i | -7%[138 µM] | 0%[70.6 µM] | -2%[172 µM] | -4%[87.6 µM]
O=C(c1nc2sccn2c1Br)N1CCCC1 | 6%[87.6 µM] | i | -22%[138 µM] | 15%[70.6 µM] | 5%[172 µM] | 3%[87.6 µM]
